Screening data from PubChem BioAssay.
Rows were chosen to be rich in hits. Some 1.3% of all compounds tested hit in one or more screens of this group.
Rv3671c inh = inhibits the M. tuberculosis serine protease Rv3671c. P9WHR9. inhibition, % at 5.96 µM. 320,000 tested, 0.048% active; in the data active means inhibition above about 38%;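 further: extracellular domain of Rv3671c used as enzyme; 0% = enzyme with DMSO and 100% = no enzyme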
PrP 5UTR inh = suppresses PrP 5' UTR mRNA reporter expression; cell-based PrP 5' UTR mRNA reporter, plate reader; inhibition, % (no concentration beside the values); 340,000 tested, 0.35% active; in the data active means inhibition above about 52%; further: 0 = median of the neutral control wells
BJeLR viability = kills HRASV12-expressing BJeLR cells; BJeLR (HRASV12) viability, CellTiter-Glo ATP luminescence, 48 h; inhibition, % (concentration not given with the values); 300,000 tested, 0.17% active; in the data active means inhibition above about 50%
RecA splice inh = Mtb RecA intein splicing inhibition; cell-free RecA intein splicing, fluorescence; inhibition, % (no concentration beside the values); 290,000 tested, 0.75% active; in the data active means inhibition above about 30%;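 further: 0% = vehicle wells and 100% = reference inhibitor control wells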
FadD28 binding = inhibitors of Mycobacterium tuberculosis FadD28 bisubstrate binding | FadD28 bisubstrate probe binding, fluorescence polarization | inhibition, % at 12.5 µM | 360,000 tested, 0.22% active | AID 588549; in the data active means inhibition above about 8.5%, passing the limit was not always enough
Mtb UGM inh = Mtb UDP-galactopyranose mutase inhibition. 320,000 tested, 0.06% active. inhibition, % at 10 µM. AID 504406. purified UGM, fluorescence polarization probe displacement; in the data active means inhibition above about 10%, passing the limit was not always enough
Target sequence (P9WIQ1 whole entry, looked up): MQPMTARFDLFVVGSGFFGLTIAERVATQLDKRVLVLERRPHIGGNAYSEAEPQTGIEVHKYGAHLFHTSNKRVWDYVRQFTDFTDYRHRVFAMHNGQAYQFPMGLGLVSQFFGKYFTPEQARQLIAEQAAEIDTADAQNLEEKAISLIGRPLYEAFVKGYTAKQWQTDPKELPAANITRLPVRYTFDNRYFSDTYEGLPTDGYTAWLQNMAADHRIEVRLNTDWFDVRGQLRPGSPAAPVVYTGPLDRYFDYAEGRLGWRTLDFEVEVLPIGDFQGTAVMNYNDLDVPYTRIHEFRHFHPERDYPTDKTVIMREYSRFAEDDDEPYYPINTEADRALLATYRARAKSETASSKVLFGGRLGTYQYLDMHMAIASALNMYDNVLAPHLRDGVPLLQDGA
GFP chromophore = counter-screen: blocks GFP chromophore formation; 2,100 tested, 83% active; cell-free GFP chromophore formation, fluorescence; EC50, µM; shares compounds with RecA splice inh; call rule not given here
The depositor's hits bear a star; . = no result shown.

SMILES	Rv3671c inh	PrP 5UTR inh	BJeLR viability	RecA splice inh	FadD28 binding	Mtb UGM inh	GFP chromophore
COc1ccc(NC(=O)Cn2c(=O)cnc3ccccc32)cc1S(=O)(=O)N1CCCCC1	10	-4	18	-1	-5	-2	.
Cc1ccc(C(O)c2ncc(-c3cccc4ccccc34)[nH]2)c(C)c1 (configuration not stated)	.	.	.	.	-5	.	.
COc1ccc(C2NC(c3ccc(OC)cc3OC)C(C)C(=O)C2C)c(OC)c1 (configuration not stated)	-2	-24	2	51*	-5	0	>38
O=C(CCn1cccn1)N1CCCC(Nc2ccc(F)c(F)c2)C1 (configuration not stated)	.	.	.	.	-2	.	.
O=C(COC(=O)c1cccc(OC(F)F)c1)Nc1cc(S(=O)(=O)N2CCCC2)ccc1Cl	.	.	.	.	-4	.	.
COc1cc2c(c(O)c1OC)C1Cc3ccc(OC)c(OC)c3CN1CC2 (configuration not stated)	.	.	.	.	1	.	.
O=[N+]([O-])c1cc(/C=N\Nc2ccccn2)ccc1Cl	-1	-17	-3	-1	0	2	.
CCN(CC)CCNc1ccc(CO)c2oc3ccccc3c(=O)c12	.	.	.	.	-5	.	.
Cc1ccc(S(=O)(=O)NC2CC2)cc1[N+](=O)[O-]	6	-9	0	-5	0	4	.
Cc1cccc(CSc2nc(N)c(C#N)c(-c3cccs3)c2C#N)c1	-90	-16	-13	3	-3	4	.
Cc1cc(-c2[nH]nc3c2C(c2cccc(O)c2)C(C#N)=C(N)O3)c(C)s1 (configuration not stated)	1	-21	-6	83*	2	-2	9.3*
CC1(C)Cc2ccccc2C2=NNC(=O)C2=N1	-14	-18	-13	94*	-2	-1	1.1*
O=c1[nH]cc(N=Cc2cc(Cl)cc(Cl)c2O)c(=O)[nH]1	-17	-8	-6	77*	0	2	13*
COC(=O)C1=C(C)OC(N)=C(C#N)C1c1ccco1 (configuration not stated)	10	-20	-3	-2	-2	-5	.
O=C(CCl)c1cc2c3c(c1)CC(=O)N3CCC2	1	-29	6	44*	-3	0	39*
CC1=C(CC(=O)c2ccccc2)C(=O)c2ccccc2C1=O	-57	-38	0	43*	-4	2	26*
CCOc1cc(/C=C2/SC(=S)N(Cc3ccccc3)C2=O)ccc1O	-18	-23	-3	33*	-1	-5	28*
O=C(O)CCn1cc(C=C2C(=O)NC(=S)NC2=O)c(-c2cc3ccccc3oc2=O)n1	.	-5	0	-4	-2	.	.
CCCCN(C(=O)COc1ccc(C)cc1OC)c1c(N)n(CCC)c(=O)[nH]c1=O	2	-10	-4	-16	0	-1	.
COCc1[nH]nc2c1C(c1ccsc1)C(C#N)=C(N)O2 (configuration not stated)	-5	-26	-7	64*	-3	-1	35*
COc1ccc(C2C(C#N)=C(N)Oc3n[nH]c(C)c32)cc1Cn1cc([N+](=O)[O-])cn1 (configuration not stated)	-6	-33	-15	76*	0	3	12*
O=C(NCc1cccnc1)c1cc(C2CCCCN2S(=O)(=O)Cc2ccccc2)on1 (configuration not stated)	.	.	.	.	-2	.	.
O=C(CCl)Nc1cccc(Oc2ccccc2)c1	-1	-17	0	65*	-7	-1	35*
COc1ccc(O)c(C(c2c(C)[nH][nH]c2=O)c2c(C)[nH][nH]c2=O)c1	-27	-19	-10	92*	-2	0	3.8*
COc1ccc(NC(=O)/C(Cl)=C(/Cl)S(=O)Cc2ccccc2)cn1 (configuration not stated)	-3	27	27	78*	-1	-3	6.6*
Cc1cccc(CSc2nc3c(c(-c4cccs4)c2C#N)CN(C)CC3)c1	7	-22	3	61*	0	2	25*
CC1CCCN(C2=C(Cl)C(=O)N(c3cccc(Cl)c3)C2=O)C1 (configuration not stated)	-9	-26	-10	70*	-2	0	8.7*
O=C(Nc1ccc2c(c1)OCO2)c1cc(C2CCCCN2S(=O)(=O)Cc2ccccc2)on1 (configuration not stated)	.	.	.	.	0	.	.
COc1ccc(NC(=S)Nc2ccc3nsnc3c2)cc1	-129	-25	9	40*	-1	1	>38
CCNc1ccccc1CP(=O)(c1ccccc1)c1ccccc1O (configuration not stated)	30	.	4	32*	.	6	2.2*
